# In publication PMC7862700, “An all-to-all approach to the identification of sequence-specific readers for epigenetic DNA modifications on cytosine”:
# Assays:
# Test in all cases: DAPPL (digital affinity profiling via proximity ligation, sequencing); 10 mM Tris-HCl pH 7.5, 50 mM NaCl, 1 mM DTT, 4% glycerol, room temperature, 30 min; GST-TFs on glutathione beads, 16-mer random dsDNA library, 0.1% formaldehyde crosslink after washing; high values mean tight binding
# FEV = biological target: T1, FEV (Homo sapiens, UniProt Q99581 1-238); settings: protein: recombinant; tags: N-terminal GST; dsDNA, one strand shown
# T1 sequence: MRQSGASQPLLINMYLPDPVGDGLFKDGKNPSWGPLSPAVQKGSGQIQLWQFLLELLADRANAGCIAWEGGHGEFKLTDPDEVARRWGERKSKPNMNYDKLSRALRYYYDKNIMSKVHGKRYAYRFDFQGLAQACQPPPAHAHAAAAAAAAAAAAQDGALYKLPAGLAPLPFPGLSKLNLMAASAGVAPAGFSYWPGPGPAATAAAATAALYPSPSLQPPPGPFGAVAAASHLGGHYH
# Summary of the method: (§1)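 Yeast served to express human transcription factors as GST fusions, which were then captured on glutathione beads and labelled with DNA barcodes. Pooled with a tag-only sample, they were incubated with 200 nmole of a 16-mer random double-stranded DNA library for 30 min at room temperature in Tris/NaCl/DTT/glycerol buffer, washed, crosslinked with 0.1% formaldehyde, ligated by proximity, amplified by PCR and sequenced. Dividing each hexamer's read frequency for a factor by its frequency for the tag-only sample gives the binding signal.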
# ETV5 = ETV5 (Homo sapiens, UniProt P41161 1-510); settings: protein: recombinant; tags: N-terminal GST; dsDNA, one strand shown
# Summary of the method: as §1
# HSF1 = HSF1 (Homo sapiens, UniProt Q00613 1-529); settings: protein: recombinant; tags: N-terminal GST; chain copies: 3; dsDNA, one strand shown
# Summary of the method: as §1
# SPIC = biological target: T2, SPIC (Homo sapiens, UniProt Q8N5J4 1-248); settings: protein: recombinant; tags: N-terminal GST; dsDNA, one strand shown
# T2 sequence: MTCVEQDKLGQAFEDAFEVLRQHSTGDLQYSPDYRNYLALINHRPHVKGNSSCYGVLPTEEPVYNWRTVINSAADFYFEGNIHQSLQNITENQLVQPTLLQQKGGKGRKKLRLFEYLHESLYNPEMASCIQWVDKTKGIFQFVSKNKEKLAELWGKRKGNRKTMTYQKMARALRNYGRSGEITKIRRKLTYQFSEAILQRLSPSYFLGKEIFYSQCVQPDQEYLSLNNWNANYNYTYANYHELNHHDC
# Summary of the method: as §1
# ELF4 = ELF4 (Homo sapiens, UniProt Q99607 1-663); settings: protein: recombinant; tags: N-terminal GST; dsDNA, one strand shown
# Summary of the method: as §1
# ELK4 = biological target: T3, ELK4 (Homo sapiens, UniProt P28324-2 1-405); settings: protein: recombinant; tags: N-terminal GST; dsDNA, one strand shown
# T3 sequence: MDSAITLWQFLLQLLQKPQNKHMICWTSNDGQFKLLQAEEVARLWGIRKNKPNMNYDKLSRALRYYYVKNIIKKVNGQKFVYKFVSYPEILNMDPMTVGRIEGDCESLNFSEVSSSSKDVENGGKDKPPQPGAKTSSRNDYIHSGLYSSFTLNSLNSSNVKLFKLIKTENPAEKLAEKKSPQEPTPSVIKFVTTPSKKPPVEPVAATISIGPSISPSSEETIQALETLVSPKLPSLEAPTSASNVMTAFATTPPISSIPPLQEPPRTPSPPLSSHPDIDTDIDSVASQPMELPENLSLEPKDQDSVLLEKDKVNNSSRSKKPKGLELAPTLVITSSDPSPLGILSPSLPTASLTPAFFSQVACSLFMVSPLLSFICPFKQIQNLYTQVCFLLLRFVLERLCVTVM
# Summary of the method: as §1
# ETV2 = biological target: T4, ETV2 (Homo sapiens, UniProt O00321 1-342); settings: protein: recombinant; tags: N-terminal GST; dsDNA, one strand shown
# T4 sequence: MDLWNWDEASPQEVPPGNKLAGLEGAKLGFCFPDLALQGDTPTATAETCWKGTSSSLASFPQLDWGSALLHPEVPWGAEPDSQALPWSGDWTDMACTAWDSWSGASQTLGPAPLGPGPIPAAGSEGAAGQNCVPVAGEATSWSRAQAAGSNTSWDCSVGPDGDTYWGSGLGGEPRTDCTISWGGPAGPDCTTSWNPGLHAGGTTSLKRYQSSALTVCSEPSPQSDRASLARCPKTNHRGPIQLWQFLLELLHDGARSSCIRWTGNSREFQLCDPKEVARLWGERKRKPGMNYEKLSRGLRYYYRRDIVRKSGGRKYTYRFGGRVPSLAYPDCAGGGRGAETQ
# Summary of the method: as §1
# ELF3 = biological target: T5, ELF3 (Homo sapiens, UniProt P78545 1-371); settings: protein: recombinant; tags: N-terminal GST; dsDNA, one strand shown
# T5 sequence: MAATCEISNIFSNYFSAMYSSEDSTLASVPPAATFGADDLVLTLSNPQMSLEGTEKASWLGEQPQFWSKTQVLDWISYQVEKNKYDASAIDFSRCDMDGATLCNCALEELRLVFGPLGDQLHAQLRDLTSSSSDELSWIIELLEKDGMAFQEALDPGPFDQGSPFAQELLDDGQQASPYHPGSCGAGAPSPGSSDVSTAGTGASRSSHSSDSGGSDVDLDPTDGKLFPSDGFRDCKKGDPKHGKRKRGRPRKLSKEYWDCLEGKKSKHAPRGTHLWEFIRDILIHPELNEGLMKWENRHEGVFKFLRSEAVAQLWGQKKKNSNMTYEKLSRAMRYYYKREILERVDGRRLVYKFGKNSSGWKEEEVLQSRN
# Summary of the method: as §1
# CRX = CRX (Homo sapiens, UniProt O43186 1-299); settings: protein: recombinant; tags: N-terminal GST; dsDNA, one strand shown
# Summary of the method: as §1
# ETV1 = ETV1 (Homo sapiens, UniProt P50549 1-477); settings: protein: recombinant; tags: N-terminal GST; dsDNA, one strand shown
# Summary of the method: as §1
# ERF = biological target: T6, ERF (Homo sapiens, UniProt P50548 1-548); settings: protein: recombinant; tags: N-terminal GST; dsDNA, one strand shown
# T6 sequence: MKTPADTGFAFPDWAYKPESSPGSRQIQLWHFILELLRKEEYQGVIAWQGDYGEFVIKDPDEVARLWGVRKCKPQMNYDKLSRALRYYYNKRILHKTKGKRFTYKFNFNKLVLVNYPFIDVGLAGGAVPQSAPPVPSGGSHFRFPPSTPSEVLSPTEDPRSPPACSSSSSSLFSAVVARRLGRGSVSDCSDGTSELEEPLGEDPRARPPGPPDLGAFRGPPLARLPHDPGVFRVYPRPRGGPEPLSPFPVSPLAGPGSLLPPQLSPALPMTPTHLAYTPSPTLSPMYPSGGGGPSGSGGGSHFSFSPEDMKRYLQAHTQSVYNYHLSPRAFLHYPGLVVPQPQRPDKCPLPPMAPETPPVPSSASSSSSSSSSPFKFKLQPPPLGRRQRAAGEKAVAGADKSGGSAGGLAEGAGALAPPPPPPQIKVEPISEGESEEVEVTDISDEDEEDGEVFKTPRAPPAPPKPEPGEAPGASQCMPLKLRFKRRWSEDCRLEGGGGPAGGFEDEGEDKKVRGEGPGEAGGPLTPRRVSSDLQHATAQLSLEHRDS
# Summary of the method: as §1
# ETV3L = biological target: T7, ETV3L (Homo sapiens, UniProt Q6ZN32 1-361); settings: protein: recombinant; tags: N-terminal GST; dsDNA, one strand shown
# T7 sequence: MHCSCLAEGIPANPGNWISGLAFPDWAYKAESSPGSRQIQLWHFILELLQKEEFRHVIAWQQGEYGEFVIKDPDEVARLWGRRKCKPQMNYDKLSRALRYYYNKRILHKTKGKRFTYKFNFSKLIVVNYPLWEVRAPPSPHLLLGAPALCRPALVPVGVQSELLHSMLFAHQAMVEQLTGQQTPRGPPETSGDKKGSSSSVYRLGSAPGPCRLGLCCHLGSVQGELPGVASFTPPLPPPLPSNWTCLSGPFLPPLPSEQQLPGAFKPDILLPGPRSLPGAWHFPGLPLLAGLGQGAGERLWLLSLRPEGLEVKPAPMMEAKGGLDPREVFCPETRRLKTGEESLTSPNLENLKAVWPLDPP
# Summary of the method: as §1
# ETS2 = biological target: T8, ETS2 (Homo sapiens, UniProt P15036 1-469); settings: protein: recombinant; tags: N-terminal GST; dsDNA, one strand shown
# T8 sequence: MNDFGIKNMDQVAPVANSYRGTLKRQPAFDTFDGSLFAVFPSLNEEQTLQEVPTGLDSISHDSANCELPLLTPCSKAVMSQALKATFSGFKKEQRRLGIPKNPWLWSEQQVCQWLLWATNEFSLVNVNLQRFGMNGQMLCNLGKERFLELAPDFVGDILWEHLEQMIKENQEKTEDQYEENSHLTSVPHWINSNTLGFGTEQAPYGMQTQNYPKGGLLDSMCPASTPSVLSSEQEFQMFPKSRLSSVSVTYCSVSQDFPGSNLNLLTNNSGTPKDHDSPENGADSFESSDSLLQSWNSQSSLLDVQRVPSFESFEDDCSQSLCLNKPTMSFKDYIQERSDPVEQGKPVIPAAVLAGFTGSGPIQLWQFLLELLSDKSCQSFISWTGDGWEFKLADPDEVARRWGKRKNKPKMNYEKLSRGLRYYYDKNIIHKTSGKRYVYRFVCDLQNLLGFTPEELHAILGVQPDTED
# Summary of the method: as §1
# SPDEF = biological target: T9, SPDEF (Homo sapiens, UniProt O95238 1-335); settings: protein: recombinant; tags: N-terminal GST; dsDNA, one strand shown
# T9 sequence: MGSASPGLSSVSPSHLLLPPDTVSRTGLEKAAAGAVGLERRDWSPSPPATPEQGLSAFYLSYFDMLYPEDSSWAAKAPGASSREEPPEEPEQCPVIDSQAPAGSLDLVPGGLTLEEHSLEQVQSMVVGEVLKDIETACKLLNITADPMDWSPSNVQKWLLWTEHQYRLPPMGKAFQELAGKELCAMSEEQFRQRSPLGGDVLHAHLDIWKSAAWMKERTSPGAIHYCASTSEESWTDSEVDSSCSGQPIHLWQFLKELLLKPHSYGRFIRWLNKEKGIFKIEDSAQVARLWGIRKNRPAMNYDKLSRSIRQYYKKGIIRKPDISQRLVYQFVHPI
# Summary of the method: as §1
# ETV7 = biological target: T10, ETV7 (Homo sapiens, UniProt Q9Y603 1-341); settings: protein: recombinant; tags: N-terminal GST; dsDNA, one strand shown
# T10 sequence: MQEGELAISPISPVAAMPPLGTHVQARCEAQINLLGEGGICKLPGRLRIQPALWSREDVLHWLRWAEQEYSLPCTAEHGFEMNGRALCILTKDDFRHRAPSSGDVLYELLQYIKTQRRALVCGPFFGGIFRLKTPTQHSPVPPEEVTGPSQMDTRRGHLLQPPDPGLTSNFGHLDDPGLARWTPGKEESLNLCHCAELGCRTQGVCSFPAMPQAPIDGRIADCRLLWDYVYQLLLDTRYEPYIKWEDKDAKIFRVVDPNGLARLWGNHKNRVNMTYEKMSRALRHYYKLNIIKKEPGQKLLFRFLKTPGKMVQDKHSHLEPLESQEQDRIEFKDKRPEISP
# Summary of the method: as §1
# ELF5 = biological target: T11, ELF5 (Homo sapiens, UniProt Q9UKW6-2 1-255); settings: protein: recombinant; tags: N-terminal GST; dsDNA, one strand shown
# T11 sequence: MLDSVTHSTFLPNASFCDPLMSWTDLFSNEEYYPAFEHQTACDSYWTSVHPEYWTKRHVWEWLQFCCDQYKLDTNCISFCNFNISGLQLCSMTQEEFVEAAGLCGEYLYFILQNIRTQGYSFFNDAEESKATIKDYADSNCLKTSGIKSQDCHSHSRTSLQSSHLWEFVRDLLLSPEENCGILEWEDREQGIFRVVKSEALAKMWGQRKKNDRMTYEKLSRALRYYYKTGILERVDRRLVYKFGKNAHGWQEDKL
# Summary of the method: as §1
# ETV3 = biological target: T12, ETV3 (Homo sapiens, UniProt P41162-2 1-143); settings: protein: recombinant; tags: N-terminal GST; dsDNA, one strand shown
# T12 sequence: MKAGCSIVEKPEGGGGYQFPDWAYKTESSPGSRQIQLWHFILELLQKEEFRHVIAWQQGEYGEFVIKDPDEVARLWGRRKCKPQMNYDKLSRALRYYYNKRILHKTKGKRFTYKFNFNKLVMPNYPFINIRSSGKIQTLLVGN
# Summary of the method: as §1
# ETV6 = ETV6 (Homo sapiens, UniProt P41212 1-452); settings: protein: recombinant; tags: N-terminal GST; dsDNA, one strand shown
# Summary of the method: as §1
# HSF1, sequence (Q00613 whole entry): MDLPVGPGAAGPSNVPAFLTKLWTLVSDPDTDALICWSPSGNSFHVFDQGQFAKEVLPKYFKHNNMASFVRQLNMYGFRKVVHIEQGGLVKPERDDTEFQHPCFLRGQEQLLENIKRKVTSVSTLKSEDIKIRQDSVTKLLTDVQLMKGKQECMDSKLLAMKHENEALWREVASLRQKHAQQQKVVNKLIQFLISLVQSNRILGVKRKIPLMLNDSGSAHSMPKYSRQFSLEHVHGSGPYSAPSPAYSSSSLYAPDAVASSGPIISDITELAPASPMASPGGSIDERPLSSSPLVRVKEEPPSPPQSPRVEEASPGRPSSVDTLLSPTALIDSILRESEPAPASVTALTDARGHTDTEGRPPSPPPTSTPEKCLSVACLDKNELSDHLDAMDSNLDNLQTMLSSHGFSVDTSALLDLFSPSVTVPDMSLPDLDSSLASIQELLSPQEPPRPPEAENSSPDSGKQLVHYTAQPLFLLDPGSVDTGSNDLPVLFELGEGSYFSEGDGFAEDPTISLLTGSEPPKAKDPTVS
# ETV5, sequence (P41161 whole entry): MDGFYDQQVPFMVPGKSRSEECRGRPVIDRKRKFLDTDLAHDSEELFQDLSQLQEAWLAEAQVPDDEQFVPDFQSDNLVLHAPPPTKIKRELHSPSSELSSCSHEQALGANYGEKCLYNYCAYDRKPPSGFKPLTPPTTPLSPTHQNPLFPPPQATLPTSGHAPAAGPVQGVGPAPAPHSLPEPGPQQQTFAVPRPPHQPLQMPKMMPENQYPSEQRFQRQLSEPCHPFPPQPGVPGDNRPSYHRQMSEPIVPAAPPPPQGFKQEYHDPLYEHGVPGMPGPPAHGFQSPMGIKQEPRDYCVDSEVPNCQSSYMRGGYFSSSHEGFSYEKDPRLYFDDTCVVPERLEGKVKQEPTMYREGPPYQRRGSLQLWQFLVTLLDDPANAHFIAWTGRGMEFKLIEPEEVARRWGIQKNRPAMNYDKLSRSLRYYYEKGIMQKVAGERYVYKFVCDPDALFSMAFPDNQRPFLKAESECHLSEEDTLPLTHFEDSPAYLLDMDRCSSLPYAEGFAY
# ELF4, sequence (Q99607 whole entry): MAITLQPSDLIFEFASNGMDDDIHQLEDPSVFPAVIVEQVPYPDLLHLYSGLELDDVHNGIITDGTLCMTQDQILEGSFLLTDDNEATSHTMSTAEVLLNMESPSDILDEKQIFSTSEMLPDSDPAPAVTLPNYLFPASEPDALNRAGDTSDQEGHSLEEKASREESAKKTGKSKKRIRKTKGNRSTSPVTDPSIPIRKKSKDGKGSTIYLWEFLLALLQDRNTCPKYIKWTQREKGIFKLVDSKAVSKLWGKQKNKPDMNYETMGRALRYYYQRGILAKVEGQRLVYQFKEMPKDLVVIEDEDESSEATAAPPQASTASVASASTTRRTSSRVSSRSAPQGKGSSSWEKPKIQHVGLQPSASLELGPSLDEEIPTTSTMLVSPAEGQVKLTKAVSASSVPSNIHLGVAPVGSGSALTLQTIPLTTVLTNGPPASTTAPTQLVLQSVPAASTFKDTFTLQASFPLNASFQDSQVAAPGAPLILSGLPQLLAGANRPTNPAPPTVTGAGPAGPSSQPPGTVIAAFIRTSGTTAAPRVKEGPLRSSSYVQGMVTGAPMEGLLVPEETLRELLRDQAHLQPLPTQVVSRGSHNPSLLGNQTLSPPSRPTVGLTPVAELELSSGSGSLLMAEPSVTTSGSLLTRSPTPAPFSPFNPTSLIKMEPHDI
# CRX, sequence (O43186 whole entry): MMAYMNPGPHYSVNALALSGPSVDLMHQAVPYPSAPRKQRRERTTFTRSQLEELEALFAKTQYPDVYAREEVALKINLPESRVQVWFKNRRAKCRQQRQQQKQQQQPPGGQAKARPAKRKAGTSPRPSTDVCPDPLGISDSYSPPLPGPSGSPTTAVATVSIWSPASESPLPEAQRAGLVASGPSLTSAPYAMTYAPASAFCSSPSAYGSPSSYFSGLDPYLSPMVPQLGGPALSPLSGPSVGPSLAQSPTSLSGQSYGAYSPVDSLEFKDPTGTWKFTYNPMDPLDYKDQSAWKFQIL
# ETV6, sequence (P41212 whole entry): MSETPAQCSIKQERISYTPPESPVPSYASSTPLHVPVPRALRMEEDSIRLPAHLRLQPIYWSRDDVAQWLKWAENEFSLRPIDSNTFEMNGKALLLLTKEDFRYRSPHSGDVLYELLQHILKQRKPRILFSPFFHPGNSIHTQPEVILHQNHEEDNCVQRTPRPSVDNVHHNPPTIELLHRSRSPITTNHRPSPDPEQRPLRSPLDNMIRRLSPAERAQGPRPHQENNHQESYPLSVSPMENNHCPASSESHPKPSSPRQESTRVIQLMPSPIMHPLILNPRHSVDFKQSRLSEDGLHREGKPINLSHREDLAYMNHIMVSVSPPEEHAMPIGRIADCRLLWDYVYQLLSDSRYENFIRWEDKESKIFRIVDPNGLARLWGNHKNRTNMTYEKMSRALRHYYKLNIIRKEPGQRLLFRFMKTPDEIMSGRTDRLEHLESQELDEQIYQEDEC
# ETV1, sequence (P50549 whole entry): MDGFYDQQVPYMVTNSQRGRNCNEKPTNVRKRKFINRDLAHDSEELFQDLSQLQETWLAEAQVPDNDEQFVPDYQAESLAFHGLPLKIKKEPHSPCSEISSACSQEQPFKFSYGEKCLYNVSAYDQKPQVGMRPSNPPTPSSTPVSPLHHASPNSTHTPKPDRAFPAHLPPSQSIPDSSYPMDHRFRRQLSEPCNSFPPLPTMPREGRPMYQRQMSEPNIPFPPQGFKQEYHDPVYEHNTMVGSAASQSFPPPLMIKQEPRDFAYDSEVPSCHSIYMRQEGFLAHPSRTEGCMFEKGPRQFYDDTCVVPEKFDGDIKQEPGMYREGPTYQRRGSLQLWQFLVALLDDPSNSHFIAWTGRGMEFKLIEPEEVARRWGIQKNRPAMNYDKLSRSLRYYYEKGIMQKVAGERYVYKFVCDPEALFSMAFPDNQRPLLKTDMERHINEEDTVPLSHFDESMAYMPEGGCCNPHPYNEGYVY
sequence,measurement,setting,value
CATTTA,binding signal,FEV,"1.23 fold enrichment (6-mer frequency, TF over GST control)"
same,binding signal,ETV5,"1.22 fold enrichment (6-mer frequency, TF over GST control)"
same,binding signal,HSF1,"1.13 fold enrichment (6-mer frequency, TF over GST control)"
same,binding signal,SPIC,"1.17 fold enrichment (6-mer frequency, TF over GST control)"
same,binding signal,ELF4,"1.14 fold enrichment (6-mer frequency, TF over GST control)"
same,binding signal,ELK4,"1.17 fold enrichment (6-mer frequency, TF over GST control)"
same,binding signal,ETV2,"1.34 fold enrichment (6-mer frequency, TF over GST control)"
same,binding signal,ELF3,"1.2 fold enrichment (6-mer frequency, TF over GST control)"
same,binding signal,CRX,"1.36 fold enrichment (6-mer frequency, TF over GST control)"
same,binding signal,ETV1,"1.22 fold enrichment (6-mer frequency, TF over GST control)"
same,binding signal,ERF,"1.23 fold enrichment (6-mer frequency, TF over GST control)"
same,binding signal,ETV3L,"1.24 fold enrichment (6-mer frequency, TF over GST control)"
same,binding signal,ETS2,"1.31 fold enrichment (6-mer frequency, TF over GST control)"
same,binding signal,SPDEF,"1.22 fold enrichment (6-mer frequency, TF over GST control)"
same,binding signal,ETV7,"1.27 fold enrichment (6-mer frequency, TF over GST control)"
same,binding signal,ELF5,"1.11 fold enrichment (6-mer frequency, TF over GST control)"
same,binding signal,ETV3,"1.23 fold enrichment (6-mer frequency, TF over GST control)"
same,binding signal,ETV6,"1.13 fold enrichment (6-mer frequency, TF over GST control)"
